Here are results for 13 compounds from PubChem BioAssay.

For some assays here: Potency and affinity values are given separately. Activity calls are given as the source filed them. Cut-off read from the data, not from the text of the source, unless noted: active = parasite load remaining mostly below about 12% (no sharp cut-off); inactive = mostly above about 10%.

The nature of test [1]: blockers of polyQ-driven CASP3 activation – cell-based (AID 1583). The following applies: polyglutamine-induced caspase-3 activation, cell assay; stronger effect = higher value;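 tested at 10 µM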.
The nature of test [2]: yeast 75Q aggregation reduction – 75Q-TubU reporter (AID 1593). Particulars: Yeast 75Q polyglutamine aggregation reporter.
Test [3] is described as follows: restoration of touch response, mutant HTT neurons – whole organism, C. elegans mechanosensory neurons, N-terminal huntingtin (AID 1599). The following applies: C. elegans polyQ-huntingtin mechanosensory neurons, stronger effect = higher value.
A short description of test [4]: blockers of cytochrome c efflux from mitochondria – biochemical, purified mitochondria (AID 1603).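 Note: mouse liver mitochondria challenged with calcium chloride; signal normalized to the plate average as 100%.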 The following applies: stronger effect = lower value.
Test [5] can be described thus: polyglutamine aggregate formation blockers (AID 1604). The following applies: polyglutamine-induced protein aggregation inhibition assay; stronger effect = higher value; tested at 2.5 µM.
Test [6] in a line: glutamate transport activators, MN-1 cells, MN-1 cell line (AID 1612).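 Note: tested at 1 µM final; 0% = mean of DMSO vehicle wells on each plate; positive means more glutamate uptake than control and negative means less.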 Particulars: MN-1 motor neuron cells, stronger effect = higher value.
A short description of test [7]: GFP-Q80 aggregate reduction, neuronal-like cells, cell-based, NGF-treated PC12, GFPQ80 (AID 1614).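 Note: lower means fewer inclusions and 0 means no inclusions at all.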 Particulars: PC12 NGF-treated GFP-polyQ80 inclusion reduction.
Test [8] can be described thus: 75Q-TubH aggregate inhibition, S. cerevisiae, yeast (AID 1616). Particulars: S. cerevisiae 75Q-TubH polyglutamine aggregation suppression; stronger effect = higher value.
Test [9] in a line: P. berghei load reduction in hepatocytes – cell-based, HepG2, luciferase luminescence, HepG2 viability, primary screen (AID 624349).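 Note: 100% = mean of DMSO negative control wells on the same plate.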 Particulars: P. berghei liver stage in HepG2, luciferase luminescence, concentration not given here; parasite load remaining: stronger effect = lower value; viability: measured here: HepG2 viability without parasites.
Test [10] in a line: compounds altering circadian rhythm period length – cell-based, LOPAC library, luminescence reporter (AID 2774; call rule not given here;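 note: values are relative to mean of DMSO wells on each plate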). The following applies: circadian reporter cells, at 7 µM, actives lie on both sides.

Turning to `CC(=O)Oc1ccc2c(c1)CCC1C2CCC2(C)C(=O)CCC12` (stereo not given), the inhibition (commonly the drop in the measured response relative to a control, in per cent) in test [1] was determined as 10.5%. For the same compound, the score in test [2] was -0.03. Besides, the rescue above control in [3] was -10.4. In test [4], the cytochrome c release ratio was 0.81. This compound also registered an inhibition of aggregation in [5] of 85.9%. Moreover, the glutamate uptake change in [6] was -16%. For the same compound, the inclusion score in test [7] came out at 2. For the same compound, in test [8], the aggregation suppression score was found to be 0.169.
In the case of `CC1(C)O[C@@H]2CC3C4CCC5=CC(=O)CCC5(C)C4(F)C(O)CC3(C)[C@]2(C(=O)CCl)O1` (stereo not given in full), the inhibition in test [1] was -34.5%. For the same compound, the score in test [2] stood at 1.26. The compound further had a rescue above control in test [3] of -3.98. Besides, in [4], the cytochrome c release ratio is 1.36. This compound also yielded an inhibition of aggregation in [5] of 79.5%. Moreover, the glutamate uptake change in test [6] amounted to 12.8%. In [7], this compound came in with an inclusion score of 2. In test [8], this compound displayed an aggregation suppression score of 1.1. Besides, in [9], the parasite load remaining was 190% (inactive) and the viability (in general, the share of living cells, or the viability signal relative to a control) worked out at 88.4%.
For `COC(=O)C(C)C[N+](C)(C)C` (stereo not given), the inhibition in test [1] was -13.8%. The compound further registered a score in [2] of 1.1. In test [3], the rescue above control is -5.92. Also, the cytochrome c release ratio in test [4] was determined as 1.54. Besides, in test [5], the inhibition of aggregation was determined as 60.6%. Besides, the glutamate uptake change in test [6] was determined as 0.97%. This compound showed an inclusion score in test [7] of 2. The compound also returned an aggregation suppression score in [8] of 1.5.
Consider `NCC1OC(OC2C(N)CC(N)C(OC3OC(CO)C(O)C(N)C3O)C2O)C(N)C(O)C1O` (stereo not given), for which the inhibition in test [1] was 27.6%. In test [2], this compound came in with a score of 0.94. In test [3], this compound yielded a rescue above control of -18. Also, in test [4], the cytochrome c release ratio turned out to be 4.45. The same compound came in with an inhibition of aggregation in [5] of 8.33%. In test [6], the glutamate uptake change is -14.8%. The inclusion score in test [7] was 2. The compound also yielded an aggregation suppression score in test [8] of 1.28.
In the case of `O=C(Cc1cccs1)NC1C(=O)N2C(C(=O)[O-])=C(C[n+]3ccccc3)CSC12` (stereo not given), the inhibition in test [1] was determined as 35.1%. The compound also registered a score in test [2] of 1.38. Further, the rescue above control in test [3] is -1.43. In [4], the cytochrome c release ratio came out at 1.22. The compound further displayed an inhibition of aggregation in [5] of 59%. For the same compound, the glutamate uptake change in test [6] is -13.7%. Moreover, in test [7], the inclusion score turned out to be 2. This compound also registered an aggregation suppression score in test [8] of 1.45. Besides, in test [9], the parasite load remaining was 179% (inactive) and the viability turned out to be 74.4%.
Turning to `CC12CCC(CC1=O)C2(C)C` (stereo not given), the inhibition in test [1] is 15.1%. The compound also returned a score in [2] of 1.08. The compound further came in with a rescue above control in test [3] of 1.05. Moreover, the cytochrome c release ratio in test [4] turned out to be 1.24. The same compound showed an inhibition of aggregation in test [5] of 43.2%. In addition, the glutamate uptake change in test [6] was 5.12%. Moreover, the inclusion score in test [7] was found to be 2. In addition, the aggregation suppression score in [8] was 1.49.
Consider `CC(=O)[C@H]1CCC2C3CC=C4C[C@@H](O)CC[C@]4(C)C3CC[C@@]21C` (stereo not given in full), for which, in test [1], the inhibition is 19.7%. In addition, in test [2], the score came to 0.01. Further, the rescue above control in [3] is -2.78. Moreover, the cytochrome c release ratio in [4] was determined as 1.03. In test [5], this compound had an inhibition of aggregation of 66.7%. In addition, the glutamate uptake change in [6] is -1.9%. In test [7], the inclusion score is 2. The same compound registered an aggregation suppression score in test [8] of 0.0851. In test [9], the parasite load remaining was 85.1% (inactive) and the viability was 69.9%.
In the case of `NCCNC(=O)c1ccc(Cl)cc1`, the inhibition in test [1] is -45.7%. In [2], the score came out at 1.23. In [3], this compound registered a rescue above control of -2.85. Further, the cytochrome c release ratio in test [4] turned out to be 1.14. The same compound gave an inhibition of aggregation in test [5] of 66.7%. In [6], the glutamate uptake change is 11.9%. The inclusion score in [7] turned out to be 2. In [8], this compound displayed an aggregation suppression score of 1.48. The period change in test [10] was 0.02 h (inactive).
With `CCC[C@@H]1C[C@@H](C(=O)NC(C(C)Cl)C2O[C@H](SC)[C@H](O)[C@@H](O)[C@H]2O)N(C)C1` (stereo not given in full), the inhibition in [1] is 0.38%. For the same compound, in test [2], the score is 1.1. Also, in test [3], the rescue above control was -7.48. Besides, the cytochrome c release ratio in test [4] amounted to 1.11. The compound also gave an inhibition of aggregation in test [5] of 60.6%. The glutamate uptake change in [6] is -13%. The inclusion score in test [7] amounted to 2. For the same compound, in test [8], the aggregation suppression score amounted to 1.42.
In the case of `COC(=O)/C(=C1\OC(=O)C(c2ccccc2)C1=O)c1ccccc1` (stereo not given), in [1], the inhibition was -4.2%. In [2], this compound had a score of 0.04. The same compound returned a rescue above control in test [3] of 9.72. The cytochrome c release ratio in [4] was determined as 2.13. Moreover, in [5], the inhibition of aggregation is 31.4%. In addition, the glutamate uptake change in test [6] is 6.01%. For the same compound, the inclusion score in [7] stood at 2. Further, the aggregation suppression score in [8] turned out to be 0.0212.
As to `CC(=O)OCC(=O)[C@@]1(O)CC[C@H]2C3CCC4=CC(=O)CCC4(C)[C@@]3(F)[C@@H](O)CC21C` (stereo not given in full), the inhibition in test [1] was 9.6%. Besides, the score in test [2] was found to be 1. In test [3], this compound registered a rescue above control of 20.3. Also, in test [4], the cytochrome c release ratio was determined as 0.71. This compound also had an inhibition of aggregation in test [5] of 88.9%. Moreover, the glutamate uptake change in [6] worked out at 7.44%. The same compound showed an inclusion score in [7] of 2. In addition, the aggregation suppression score in test [8] was determined as 1.14.
Consider `Nc1ncnc2c1ncn2C1OC(CO)[C@H](O)C1O` (stereo not given in full), for which the inhibition in [1] was -97.3%. In addition, in test [2], the score was 1.18. The compound further showed a rescue above control in test [3] of -9.49. In test [4], the cytochrome c release ratio is 1.64. In [5], the inhibition of aggregation was 80.6%. Further, the glutamate uptake change in test [6] was 3.91%. This compound came in with an inclusion score in [7] of 2. The compound further had an aggregation suppression score in test [8] of 1.96.
For `CCC(=O)OC1CCC2C3CCc4cc(O)ccc4C3CCC12C` (stereo not given), the inhibition in test [1] was 6.67%. In test [2], this compound registered a score of 0.64. This compound came in with a rescue above control in [3] of -1.7. Besides, the cytochrome c release ratio in test [4] turned out to be 1.72. For the same compound, the inhibition of aggregation in test [5] stood at 85.9%. Also, in test [6], the glutamate uptake change is -23.3%. Moreover, the aggregation suppression score in test [8] amounted to 0.421.
